ALDH1A1 block: ALDH1A1 (human) enzyme inhibition; Potency, µM (titrated, usually from 75.3 µM), for inactives: at the highest dose activity, negative = inhibition, actives largely listed as inhibitors; Purified ALDH1A1, NADH fluorescence, propionaldehyde substrate; 7.3% of 220,000 active;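 also: potency is read from the fitted curve at half-maximal effect; plate controls were no enzyme wells and a reference inhibitor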
Target sequence (P00352 whole entry, looked up): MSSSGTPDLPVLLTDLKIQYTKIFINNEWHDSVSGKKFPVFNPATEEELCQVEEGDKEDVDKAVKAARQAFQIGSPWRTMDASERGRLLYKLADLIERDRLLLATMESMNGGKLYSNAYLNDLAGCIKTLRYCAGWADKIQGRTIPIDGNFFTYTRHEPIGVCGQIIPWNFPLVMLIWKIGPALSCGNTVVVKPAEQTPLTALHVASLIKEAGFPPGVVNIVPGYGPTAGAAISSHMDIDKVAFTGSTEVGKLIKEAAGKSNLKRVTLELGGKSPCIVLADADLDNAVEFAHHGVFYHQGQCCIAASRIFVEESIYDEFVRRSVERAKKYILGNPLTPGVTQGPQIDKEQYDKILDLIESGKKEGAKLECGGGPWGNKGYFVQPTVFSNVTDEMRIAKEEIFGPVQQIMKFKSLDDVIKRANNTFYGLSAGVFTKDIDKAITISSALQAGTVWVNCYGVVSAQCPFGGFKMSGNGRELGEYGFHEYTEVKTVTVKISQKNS
HPGD block: HPGD (human) dehydrogenase inhibition | AID 894 | Potency, µM, inactives show at the top dose activity change, negative = inhibition, usual class: inhibitors | 4.3% of 150,000 active | purified HPGD, NADH fluorescence kinetic, PGE2 substrate; also: potency is read from the fitted curve at half-maximal effect
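20 nM HPGD preincubated 15 min at room temperature with compound in 50 mM Tris-HCl pH 8, 0.01% Tween 20. Started with 1 mM NAD+ and 30 uM prostaglandin E2; NADH fluorescence (360/450 nm) read 5 times over 30-s intervals, last minus first.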
JMJD2E inh: inhibitors of human JMJD2E histone demethylase; B2RXH2; JMJD2E catalytic domain, FDH-coupled NADH fluorescence (FDH is formaldehyde dehydrogenase); Potency, µM (series often up to 57.1 µM), inactives show top-dose activity change, negative = inhibition, actives largely listed as inhibitors; 1.6% of 230,000 active;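 also: potency is read from the fitted curve at half-maximal effect; 0% = wells with enzyme and -100% = buffer wells without enzyme; nearly all actives have a fitted effect of over 50% in size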
PNC inhibitor: perinucleolar compartment assembly inhibition | PC3M PTB-GFP, PNC prevalence imaging, 16 h; active compounds read low | activity change (PNC), negative = inhibition, % at 10 µM | 3.1% of 140,000 active;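 active = readout at or below -70, meaning at least 70% loss of cells showing the perinucleolar compartment, a nuclear body marking cancer cells; inconclusive = readout between -30 and a set limit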;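 also: plate controls were DMSO wells for no effect and camptothecin positive control wells for full effect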
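Compounds are pinned in duplicate onto adhered PC3M cells stably expressing GFP-tagged PTB and incubated 16 h at 37 C. Cells are then fixed, nuclei stained with Hoechst, and PNC-positive cells counted.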
* marks the source's active call; other numbers are inactive results; ? = inconclusive; . = not tested or not shown; ! = not active in a repeat. The list is not random: actives were taken first. Their share in the collection is about 11%. Unless noted, calls follow the shape of the dose curve; as a rule, active = well fitted inhibition curve with a large enough effect (not every such curve was filed as active); inconclusive = small, poorly fitted or top-dose-only effect, or another doubt; inactive = no such curve, though single readings can be large or run the other way. Unless noted, % is scaled to controls: 0 for no effect and ±100 for the full control effect.

SMILES | ALDH1A1 block | HPGD block | JMJD2E inh | PNC inhibitor
CC[n+]1c(/C=C(\C)SC)sc2ccccc21 | 6µM* | 28µM* | -5% | 31
COc1ccc(/C=C2\CCCC(C(=O)C(F)(F)F)=C2O)cc1 | 0.45µM* | -13% | -10% | 11
Oc1ccccc1CNc1ccc(OC(F)(F)F)cc1 | 12% | . | -9% | .
CC1(C)CC(=O)C(C=NCCN2CCN(C(=O)NC34CC5CC(CC(C5)C3)C4)CC2)=C(O)C1 | 16µM* | -9% | 0% | -10
Cc1cc(C)cc(SCc2noc(C(=O)NCC3CCCO3)c2C(=O)O)c1 (configuration not stated) | 0% | -19% | -4% | -24
CN=C(Nc1ccc(C(=O)OC)cc1)SC1CC(=O)N(c2ccccc2F)C1=O (configuration not stated) | 9% | -10% | -1% | -108*
CCN(CC)S(=O)(=O)c1ccc(/C=C/C(=O)Nc2cccc(F)c2)cc1 | ? | -13% | -25% | 22
CCCN1C(=O)C(O)(C2COC(C)(C)CC2=O)c2ccccc21 (configuration not stated) | 0.35µM* | . | 12% | .
CCc1nc2sc3c(c2c(=O)n1NC(=O)CCl)CCCC3 | 13µM* | -4% | 2% | ?
O=C(NCC1CC1)[C@H]1C[C@@H]1[C@H](NP(=O)(c1ccccc1)c1ccccc1)c1ccccc1 | 5% | -7% | 4% | .
CCOc1ccc(-n2c(C)nc3cc(C(=O)NCc4ccc5c(c4)OCO5)ccc32)cc1 | -11% | ? | -8% | 33
O=c1cc(C(F)(F)F)nc(-c2ccccc2)[nH]1 | 14% | 14µM* | -1% | ?
O=c1cc(-c2ccccc2Cl)oc2c(NS(=O)(=O)c3cc(Cl)cc(Cl)c3O)ccc(O)c12 | 10µM* | 4.5µM* | -23% | 38
Clc1cccc(-c2ccc(C=Nc3ccc(N4CCOCC4)cc3)o2)c1Cl | 10µM* | . | ? | .
CCN(CC)c1ccc(NC(=O)Nc2cccc(C(C)=O)c2)cc1 | ? | -22% | 3% | ?
O=C(CSCc1ccc([N+](=O)[O-])cc1)NC1CCCCCC1 | 25µM* | . | 0% | .
C/C(=N\NC(=O)c1csc(C)c1C)c1ccco1 | ? | ? | 17% | ?
Cc1nnc(NC(=O)C2CCN(c3nnnn3-c3ccccc3)CC2)s1 | 20µM* | -6% | 1% | -9
N#Cc1c(-c2ccccc2)nc(SCC(=O)N(c2ccccc2)c2ccccc2)[nH]c1=O | 13µM* | 28µM* | -3% | -27
N#C/C(=C/c1ccc(N2CCOCC2)o1)c1ccc(Cl)cc1 | 13µM* | ? | ? | ?
Cc1cc(-c2n[nH]c(=S)n2/N=C/c2sccc2C)n[nH]1 | -4% | 22µM* | -8% | -23
O=C(C1=NN[C@@H]2C(=O)N(Cc3ccccc3)C(=O)[C@H]12)c1ccc(F)cc1 | . | . | -8% | .
CC(=O)Nc1ccc2nc(CN3CCC(CO)(CCc4ccccc4)CC3)ccc2c1 | . | . | -6% | .
O=C(CSc1nc2ccc([N+](=O)[O-])cc2s1)c1ccc2ccccc2c1 | 11µM*! | -4% | 4% | .
CCOc1ccc(S(=O)(=O)NCCC(=O)NCc2ccco2)cc1 | 2% | -2% | 2% | 26
SMILES | ALDH1A1 block | HPGD block | JMJD2E inh | PNC inhibitor
CCOc1cc2c(cc1C=O)OC(C)C2 (configuration not stated) | 25µM* | . | ? | .
CN(C)c1ccc(C(=S)NC2CCCCC2)cc1 | 3.5µM* | . | ? | .
O=C(NNS(=O)(=O)c1ccccc1F)c1sccc1-n1cccc1 | -1% | . | 4% | .
Cc1cc(C(=O)N2CCN(c3ncccn3)CC2)nn1C | . | . | -22% | .
CCNC(=S)N/N=C/c1cccc(OCc2c(F)cccc2Cl)c1 | 18% | -20% | 0% | -2
COc1cc2[nH]c(=S)n(CC3CCCO3)c(=O)c2cc1OC (configuration not stated) | 7.9µM* | -2% | 5% | 20
O=C(Oc1ccc2ccccc2c1Cl)N1CCCC1 | -8% | -9% | 3% | -89*
COc1ccc(/C=C/C=N/NC(=O)COc2ccc(OC)cc2)cc1 | 4% | -10% | -8% | ?
Cc1cc(C)cc(NC(=S)/C(=C(\[O-])c2ccc(Cl)s2)[n+]2cccc(C)c2)c1 | 25µM* | . | ? | .
O=C(COc1ccc(S(=O)(=O)N2CCc3ccccc32)cc1Cl)NCc1ccccn1 | 14µM* | -5% | -25% | ?
O=C(CSc1nnc2ccccn12)Nc1ccc2c(c1)OCCO2 | 11% | . | -1% | .
CCCC(=O)Nc1ccc(NC(=O)c2ccccc2Cl)nc1 | -2% | -2% | -1% | -84*
CN(C)S(=O)(=O)c1cccc(-c2cn3ccccc3n2)c1 | ? | -13% | ? | 45

From PubChem
